The panel holds about 79,000 compounds, 15% with a hit somewhere; the sample as a whole holds those more often. Unmarked numbers belong to inactive results. Calls of active or inactive are those of the source. Rule as the data show it: active = growth inhibition above about 70%; inactive = the rest.

Assay [1] is described as follows: NCI Yeast Anticancer Drug Screen. Data for the rad50 strain (AID 155).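 Also: 0% = growth of vehicle-only cultures of the same strain.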 The note with it: S. cerevisiae rad50 strain growth inhibition, active compounds read high. The method in brief: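 Cells are treated with compound, grown, and their growth is then scored against vehicle-only cultures of the same repair-deficient yeast strain.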
Assay [2] can be described thus: NCI Yeast Anticancer Drug Screen. Data for the mec2-1 strain (AID 157). The note with it: S. cerevisiae mec2-1 strain, active compounds read high. The method in brief: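 Readout is yeast growth inhibition, normalised to vehicle-treated controls, in the mec2-1 strain exposed to compound.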
Assay [3] is described as follows: NCI Yeast Anticancer Drug Screen. Data for the sgs1 mgt1 strain (AID 161).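 Also: 0% = growth of cultures given vehicle only.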 The note with it: S. cerevisiae sgs1 mgt1 strain, active compounds read high. The method in brief: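 Compounds are added to genetically altered yeast, and growth is compared with cultures given vehicle alone to give percent inhibition.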
Assay [4] can be described thus: NCI Yeast Anticancer Drug Screen. Data for the cln2 rad14 strain (AID 165).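 Also: 0% = growth equal to vehicle treated cultures.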 The note with it: S. cerevisiae cln2 rad14 strain, active compounds read high. The method in brief: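 Relative to vehicle controls, growth inhibition of compound-treated cln2 rad14 yeast was recorded.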
Assay [5] in a line: NCI Yeast Anticancer Drug Screen. Data for the bub3 strain (AID 167). The note with it: S. cerevisiae bub3 mutant strain, active compounds read high. The method in brief: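 Part of a panel of yeast mutants defective in DNA damage repair or cell cycle regulation. Each strain is grown with compound, and inhibition is calculated relative to solvent-treated cultures.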
A short description of assay [6]: NCI Yeast Anticancer Drug Screen. Data for the mlh1 rad18 strain (AID 175). Particulars: S. cerevisiae mlh1 rad18 strain growth inhibition, active compounds read high. The method in brief:
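Test agents were incubated with a yeast strain of defined genotype (DNA damage repair defect). Inhibition of growth was derived by comparison with vehicle-exposed cultures.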

[7] abbreviates: at 5.0 µM (retest, dose inferred, filed as 0.5).
Where [8] appears, read: at 50.0 µM (retest, dose inferred, filed as 5.0).

Regarding `O=C1C(=Cc2ccccc2O)N=C(c2ccccc2)N1n1c(-c2ccccc2)nc2ccccc2c1=O`, the growth inhibition in assay [1] (setting [7]) was 5%; in assay [1] (setting [8]), 31%; in assay [1] (at 50.0 µM) it was 58%; in assay [2] (setting [7]) it was -3%; in assay [2] (setting [8]), 22%; in assay [2] (at 50.0 µM) it was 49.2%. In addition, the growth inhibition is 0% in assay [3] (setting [7]); 24% in assay [3] (setting [8]); 75.7% (active) in assay [3] (at 50.0 µM); 8% in assay [4] (setting [7]); 33% in assay [4] (setting [8]); 50.3% in assay [4] (at 50.0 µM). The growth inhibition in assay [5] (setting [7]) was -13%; in assay [5] (setting [8]), 45%; in assay [5] (at 50.0 µM) it was 80.2% (active); in assay [6] (setting [7]) it was 11%; in assay [6] (setting [8]), 39%; in assay [6] (at 50.0 µM) it was 73.3% (active).
As for `COC(=O)C1c2cc3c(c(O)c2CCC1(C)O)C(=O)c1c(O)cc2c(c1C3=O)OC1OC2(C)C(O)C(N(C)C)C1O` (configuration not stated), the growth inhibition in assay [1] (setting [7]) was 19%; in assay [1] (setting [8]) it was 63%; in assay [1] (at 50.0 µM), 91.9% (active); in assay [2] (setting [7]), 28%; in assay [2] (setting [8]), 59%; in assay [2] (at 50.0 µM) it was 86.3% (active). The growth inhibition was 12% in assay [3] (setting [7]); 58% in assay [3] (setting [8]); 92.6% (active) in assay [3] (at 50.0 µM); 15% in assay [4] (setting [7]); 73% (active) in assay [4] (setting [8]); 69.3% in assay [4] (at 50.0 µM). Further, the growth inhibition in assay [5] (setting [7]) was 72% (active); in assay [5] (setting [8]), 90% (active); in assay [5] (at 50.0 µM), 83.8% (active); in assay [6] (setting [7]), 36%; in assay [6] (setting [8]), 98% (active); in assay [6] (at 50.0 µM) it was 93% (active).
As to `c1ccc2c(c1)Cc1c-2nc2ccccc2c1N1CCOCC1`, the growth inhibition is 87% (active) in assay [1] (setting [7]); 98% (active) in assay [1] (setting [8]); 97% (active) in assay [1] (at 50.0 µM); 17% in assay [2] (setting [7]); 99% (active) in assay [2] (setting [8]); 91% (active) in assay [2] (at 50.0 µM). For the same molecule, the growth inhibition in assay [3] (setting [7]) is 6%; in assay [3] (setting [8]), 98% (active); in assay [3] (at 50.0 µM), 82.3% (active); in assay [4] (setting [7]), 18%; in assay [4] (setting [8]), 98% (active); in assay [4] (at 50.0 µM), 34.9%. The growth inhibition in assay [5] (setting [7]) was 54%; in assay [5] (setting [8]), 98% (active); in assay [5] (at 50.0 µM), 67.5%; in assay [6] (setting [7]), 25%; in assay [6] (setting [8]) it was 98% (active); in assay [6] (at 50.0 µM), 89.7% (active).
With `Clc1cc(Cl)c2c(c1)nc(Cl)c1cc(Cl)ccc12`, the growth inhibition in assay [1] (setting [7]) is -13%; in assay [1] (setting [8]) it was 1%; in assay [1] (at 50.0 µM), 97% (active); in assay [2] (setting [7]), -13%; in assay [2] (setting [8]), 7%; in assay [2] (at 50.0 µM) it was 99% (active). Also, the growth inhibition was -5% in assay [3] (setting [7]); 1% in assay [3] (setting [8]); 97.6% (active) in assay [3] (at 50.0 µM); -1% in assay [4] (setting [7]); 2% in assay [4] (setting [8]); 98.5% (active) in assay [4] (at 50.0 µM). The growth inhibition is -5% in assay [5] (setting [7]); 1% in assay [5] (setting [8]); 98.7% (active) in assay [5] (at 50.0 µM); -14% in assay [6] (setting [7]); -20% in assay [6] (setting [8]); 98.6% (active) in assay [6] (at 50.0 µM).
Regarding `O=C(/C=C/C(=N\Nc1ccccc1)c1ccccc1)c1ccccc1`, the growth inhibition in assay [1] (setting [7]) was 21%; in assay [1] (setting [8]), 90% (active); in assay [1] (at 50.0 µM), 37.9%; in assay [2] (setting [7]), 23%; in assay [2] (setting [8]) it was 99% (active); in assay [2] (at 50.0 µM), 13.9%. Besides, the growth inhibition in assay [3] (setting [7]) is 27%; in assay [3] (setting [8]), 96% (active); in assay [3] (at 50.0 µM) it was 26.4%; in assay [4] (setting [7]) it was 46%; in assay [4] (setting [8]) it was 98% (active); in assay [4] (at 50.0 µM), 30.9%. In addition, the growth inhibition in assay [5] (setting [7]) is 67%; in assay [5] (setting [8]), 99% (active); in assay [5] (at 50.0 µM) it was 21.5%; in assay [6] (setting [7]) it was 47%; in assay [6] (setting [8]), 95% (active); in assay [6] (at 50.0 µM) it was 72% (active).
In the case of `O=S(=O)(c1ccc2c(c1)CCCN2)N1CCC[C@H]2CCCC[C@@H]21`, the growth inhibition in assay [1] (setting [7]) was 7%; in assay [1] (setting [8]), 94% (active); in assay [1] (at 50.0 µM), 95.3% (active); in assay [2] (setting [7]), -2%; in assay [2] (setting [8]), 96% (active); in assay [2] (at 50.0 µM), 96.8% (active). For the same molecule, the growth inhibition in assay [3] (setting [7]) is 0%; in assay [3] (setting [8]), 95% (active); in assay [3] (at 50.0 µM) it was 97.1% (active); in assay [4] (setting [7]), 32%; in assay [4] (setting [8]) it was 94% (active); in assay [4] (at 50.0 µM), 95.5% (active). Moreover, the growth inhibition is 14% in assay [5] (setting [7]); 96% (active) in assay [5] (setting [8]); 98.2% (active) in assay [5] (at 50.0 µM); 11% in assay [6] (setting [7]); 93% (active) in assay [6] (setting [8]); 95% (active) in assay [6] (at 50.0 µM).
`S=c1nc(/C=C/c2ccc(Cl)c(Cl)c2)[nH][nH]1`: the growth inhibition was 29% in assay [1] (setting [7]); 68% in assay [1] (setting [8]); 79.5% (active) in assay [1] (at 50.0 µM); 28% in assay [2] (setting [7]); 51% in assay [2] (setting [8]); 44.8% in assay [2] (at 50.0 µM). The growth inhibition in assay [3] (setting [7]) was 27%; in assay [3] (setting [8]) it was 51%; in assay [3] (at 50.0 µM) it was 65.2%; in assay [4] (setting [7]), 31%; in assay [4] (setting [8]), 42%; in assay [4] (at 50.0 µM), 65%. Further, the growth inhibition is 33% in assay [5] (setting [7]); 67% in assay [5] (setting [8]); 83.7% (active) in assay [5] (at 50.0 µM); 39% in assay [6] (setting [7]); 71% (active) in assay [6] (setting [8]); 22.6% in assay [6] (at 50.0 µM).
As to `CCOC(=O)C1=C(C)NC(C)=C(C(=O)OCC)C1c1ccnc2ccccc12`, the growth inhibition in assay [1] (setting [7]) is 10%; in assay [1] (setting [8]), 94% (active); in assay [1] (at 50.0 µM), 63.8%; in assay [2] (setting [7]) it was 7%; in assay [2] (setting [8]) it was 97% (active); in assay [2] (at 50.0 µM), 54.4%. In addition, the growth inhibition is -26% in assay [3] (setting [7]); 96% (active) in assay [3] (setting [8]); 55% in assay [3] (at 50.0 µM); -8% in assay [4] (setting [7]); 93% (active) in assay [4] (setting [8]); 63.8% in assay [4] (at 50.0 µM). Further, the growth inhibition in assay [5] (setting [7]) is 10%; in assay [5] (setting [8]) it was 93% (active); in assay [5] (at 50.0 µM) it was 98% (active); in assay [6] (setting [7]), 10%; in assay [6] (setting [8]) it was 96% (active); in assay [6] (at 50.0 µM), 55.9%.
As for `O=c1c(O)cc2c(O)oc3c(=O)c(O)c(O)c4c(O)oc1c2c43`, the growth inhibition was 58% in assay [1] (setting [7]); 96% (active) in assay [1] (setting [8]); 88.4% (active) in assay [1] (at 50.0 µM); 23% in assay [2] (setting [7]); 93% (active) in assay [2] (setting [8]); 57.2% in assay [2] (at 50.0 µM). In addition, the growth inhibition in assay [3] (setting [7]) was 41%; in assay [3] (setting [8]) it was 90% (active); in assay [3] (at 50.0 µM), 67.2%; in assay [4] (setting [7]), 12%; in assay [4] (setting [8]), 90% (active); in assay [4] (at 50.0 µM), 50.3%. In addition, the growth inhibition is 25% in assay [5] (setting [7]); 90% (active) in assay [5] (setting [8]); 85% (active) in assay [5] (at 50.0 µM); 41% in assay [6] (setting [7]); 96% (active) in assay [6] (setting [8]); 66.2% in assay [6] (at 50.0 µM).

The values above are taken from PubChem BioAssay (NCI).
